Entries with a potency or affinity are not part of this list.
target: Protein S100-A4 (Homo sapiens) (UniProt P26447); assay: S100A4-myosin IIA binding inhibitor potency, dose response, biochemical, fluorescence polarization, cherry-picked hits (AID 687001); conditions: FP, S100A4/TAMRA-myosin IIA peptide binding; series mostly up to 11 µM; activity change, negative = inhibition: at the top concentration;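 further: 0% = DMSO neutral control wells and -100% = TFP positive control wells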
Sequence (P26447 whole entry, looked up): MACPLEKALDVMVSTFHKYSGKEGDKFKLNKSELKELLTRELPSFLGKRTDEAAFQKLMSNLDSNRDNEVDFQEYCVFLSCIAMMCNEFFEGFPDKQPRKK

Activity change, negative = inhibition, inactive:
Cc1ccccc1S(=O)(=O)N1C[C@H](O)COC[C@@H]2O[C@@H](CC(=O)NCc3ccccc3Cl)CC[C@H]21 -0.711%
O=C(C[C@H]1CC[C@@H]2[C@H](COC[C@H](O)CN2C(=O)Nc2ccc3c(c2)OCO3)O1)N1CCN(c2ccccc2)CC1 5.56%
COc1ccc(OCC(=O)N2CCCC2=O)c([N+](=O)[O-])c1 5.77%
COc1cccc(-c2ccc([C@@H]3[C@H](CO)N4CCCCN(C(=O)c5ccc(F)cc5)C[C@@H]34)cc2)c1 8.69%
CC(C)n1c(CNC(=O)c2ccccc2F)nnc1SCC(=O)c1ccc(F)cc1 28%
Cc1[nH]c2ccccc2c1CC(=O)Nc1ccc(Nc2cccnc2)c(Br)c1 19.9%
C[C@@H]1CCCCO[C@H](CN(C)C(=O)NC2CCCCC2)[C@@H](C)CN([C@@H](C)CO)C(=O)c2cc(NC(=O)Nc3ccc(C(F)(F)F)cc3)ccc2O1 21.9%
Cc1ccc(S(=O)(=O)N2CCOCC2)cc1NC(=O)COC(=O)Cc1cccs1 -1.47%
Clc1ccc(-c2nc(CSc3ccccn3)cs2)cc1 -0.314%
Cc1cc(Br)ccc1NC(=O)CN(C)C(=O)c1ccc(-n2cncn2)c([N+](=O)[O-])c1 0.931%
COCCOC(=O)c1nccnc1C(=O)Nc1ccc(S(=O)(=O)N2CCOCC2)cc1 -5.51%
Nc1cccc2c(=O)[nH][nH]c(=O)c12 -1.11%
CCOC(=O)N1CCN(C(=O)COc2ccc3oc4c(c3c2)CCCC4)CC1 0.733%
CC(C)NC(=O)Nc1ccc2c(c1)C(=O)N([C@@H](C)CO)C[C@H](C)[C@H](CN(C)C(=O)c1ccncc1)OCCCC[C@H](C)O2 0.542%
CC(C)C(=O)Nc1ccc2c(c1)C(=O)N(C)[C@H]1CC[C@H](CC(=O)Nc3cccc(F)c3)O[C@@H]1CO2 -3.5%
COCC(=O)N1CC2(CCN(Cc3ccccc3Cl)CC2)c2c([nH]c3cc(OC)ccc23)[C@H]1CO 7.56%
O=C(C[C@@H]1CC[C@@H]2[C@H](COC[C@@H](O)CN2C(=O)c2ccc3c(c2)OCO3)O1)NCCN1CCCC1 55.7%
COc1ccc(S(=O)(=O)N(C)C[C@@H]2OCCCC[C@@H](C)Oc3ccc(NC(=O)Nc4ccc(C(F)(F)F)cc4)cc3C(=O)N([C@H](C)CO)C[C@@H]2C)cc1 3.23% [at 10 µM]
O=C(c1cccc(F)c1)N1CC[C@H]2[C@H](CO)Nc3ccc(-c4ccc(F)cc4)cc3[C@H]21 3.72%
COCC(=O)N(C)C[C@H]1Oc2cc(C#CCN(C)C)ccc2S(=O)(=O)N([C@@H](C)CO)C[C@H]1C 2.11%
O=C(C[C@H]1CC[C@H]2NC[C@H](O)COC[C@@H]2O1)NCCN1CCCCC1 0.797%
NC(=O)NC(Cc1ccccc1)C(=O)NCCCSc1ccccc1 (stereo not drawn) -2.69%
C#CCOCCOCCOCCNc1nc(N2CCN(C(=O)[C@H]([C@@H](C)CC)n3cc(CCCCN)nn3)CC2)nc(N2CCN(C(=O)[C@H](C)n3cc(CCC(=O)O)nn3)CC2)n1 -4.18%
Cc1cccc(NC(=O)CNC(=O)c2ccccc2Cl)n1 5.06%
CC=Cc1ccc2n(c1=O)C[C@H]1[C@H](CO)[C@@H](C(=O)NCC3CC3)[C@@H]2N1Cc1cccnc1 (mixture of isomers) 1.13%
CCCNC(=O)N1CC(=O)N2[C@H](CO)[C@@H](c3ccc(-c4ccc(F)cc4)cc3)[C@H]2C1 8.48%
Cc1ccc(S(=O)(=O)Nc2ccc3c(c2)C(=O)N([C@H](C)CO)C[C@@H](C)[C@H](CN(C)S(C)(=O)=O)OCCCC[C@@H](C)O3)cc1 6.54%
CN(CCC#N)C(=O)COC(=O)[C@H](Cc1ccccc1)N1C(=O)c2ccccc2C1=O 1.05%
CCc1cccc(C)c1NC(=O)COC(=O)C1CC(=O)N(CCc2ccc(OC)c(OC)c2)C1 (stereo not drawn) -4.85%
Cc1cc2cc(CNC(=O)c3ccc(S(=O)(=O)N4CCCC4)cc3)ccc2n1C 4.75%
CC(C)CC#Cc1ccc([C@H]2[C@H]3CN(C(=O)Cc4cccnc4)CC(=O)N3[C@H]2CO)cc1 -2.42%
COc1ccccc1NC(=S)NC(=O)Cc1ccccc1 -2.14%
CN(C)CCCNC(=O)C[C@@H]1CC[C@H]2[C@@H](COC[C@@H](O)CN2Cc2ccc(Cl)c(Cl)c2)O1 6.42%
CN(C)C(=O)[C@H]1[C@H](CO)[C@H]2Cn3c(cccc3=O)[C@@H]1N2C(=O)c1ccccc1 1.74%
CN1c2ccc(C#Cc3cccnc3)cc2[C@@H]2[C@@H](CCN2S(=O)(=O)c2ccccc2F)[C@@H]1CO 62.9% [at 10 µM]
COC(=O)[C@@]12C[C@@H](CC(=O)N3CCN(C(=O)c4ccco4)CC3)C(=O)N(CCc3ccc(OC)c(OC)c3)C1=CCC(C)(C)C2 -1.37%
O=C(NCCc1ccco1)C(=O)NCC1OCCCN1S(=O)(=O)c1cc(F)ccc1F (stereo not drawn) -1.88%
Cn1cnc(CCNC(=O)C[C@@H]2CC[C@H]3[C@@H](COC[C@@H](O)CN3C(=O)C3CC3)O2)c1 3.44%

Source: PubChem BioAssay AID687001 (Broad Institute, 2013)
